{
  "source": "the supplement of paper PMC9844399",
  "note": "Where a name gives a salt, the structure may show the parent alone.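 Further: High-content confocal imaging of branched-DNA amplified FISH in 384-well plates, Hoechst-defined nuclei, score is well value minus plate DMSO median over DMSO robust SD, four wells per compound.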",
  "data": [
    {"tested_on": "HeLa", "test": "MALAT1 nuclear FISH intensity, robust Z-score vs DMSO; higher = more nuclear MALAT1 lncRNA, active = -3 or less", "settings": "10 µM; 6 h", "values": [
      {"smiles": "N=C(N)NC(=O)c1nc(Cl)c(N)nc1N", "MALAT1 nuclear FISH intensity": "-0.506 (inactive)"},
      {"smiles": "CCCC1O[C@@H]2C[C@H]3[C@@H]4CCC5=CC(=O)C=C[C@]5(C)[C@H]4[C@@H](O)C[C@]3(C)[C@]2(C(=O)CO)O1", "note": "(stereo not given in full) [Budesonide]", "MALAT1 nuclear FISH intensity": "1.13 (inactive)"},
      {"smiles": "Cc1ccc(C(=O)c2ccc(CC(=O)O)n2C)cc1", "note": "[Tolmetin sodium dihydrate]", "MALAT1 nuclear FISH intensity": "-0.389 (inactive)"},
      {"smiles": "Clc1ccc(COC(Cn2ccnc2)c2ccc(Cl)cc2Cl)cc1", "note": "(stereo not given) [Econazole Nitrate]", "MALAT1 nuclear FISH intensity": "0.776 (inactive)"},
      {"smiles": "CC(C)NCC(O)c1ccc(NS(C)(=O)=O)cc1", "note": "(stereo not given)", "MALAT1 nuclear FISH intensity": "-1.02 (inactive)"},
      {"smiles": "COc1cc(NC(C)CCCN)c2ncccc2c1", "note": "(stereo not given) [Primaquine bisphosphate]", "MALAT1 nuclear FISH intensity": "-1.83 (inactive)"},
      {"smiles": "Cc1ccc(C(=O)Nc2ccc(S(=O)(=O)O)c3cc(S(=O)(=O)O)cc(S(=O)(=O)O)c23)cc1NC(=O)c1cccc(NC(=O)Nc2cccc(C(=O)Nc3cc(C(=O)Nc4ccc(S(=O)(=O)O)c5cc(S(=O)(=O)O)cc(S(=O)(=O)O)c45)ccc3C)c2)c1", "note": "[Suramin sodium salt]", "MALAT1 nuclear FISH intensity": "-0.553 (inactive)"},
      {"smiles": "CC(=O)Oc1ccccc1C(=O)O", "note": "[Aspirin (Acetylsalicylic Acid)]", "MALAT1 nuclear FISH intensity": "0.408 (inactive)"},
      {"smiles": "CC1=C(/C=C/C(C)=C/C=C/C(C)=C\\C(=O)O)C(C)(C)CCC1", "note": "[Isotretinoin (13-Cis-Retinoic Acid)]", "MALAT1 nuclear FISH intensity": "-0.557 (inactive)"},
      {"smiles": "CN1CCCCC1CCN1c2ccccc2Sc2ccc([S+](C)[O-])cc21", "note": "(stereo not given) [Mesoridazine benzenesulfonate]", "MALAT1 nuclear FISH intensity": "-1.12 (inactive)"},
      {"smiles": "NC(=O)N1c2ccccc2C=Cc2ccccc21", "note": "[Carbamazepine]", "MALAT1 nuclear FISH intensity": "-0.0498 (inactive)"},
      {"smiles": "C[n+]1ccccc1/C=N/O", "note": "[Pralidoxime Chloride]", "MALAT1 nuclear FISH intensity": "0.0114 (inactive)"},
      {"smiles": "CCCCCCCC/C=C\\CCCCCCCC(=O)OCC(CO)OC(=O)CCCCCCC/C=C\\CCCCCCCC", "note": "(stereo not given) [1,2-Dioleoyl-glycerol (18:1)]", "MALAT1 nuclear FISH intensity": "-0.132 (inactive)"},
      {"smiles": "C[C@H]1O[C@H](O[C@H]2[C@H](O)[C@@H](O)[C@@H](O[C@H]3[C@H](O)[C@@H](O)C(O)O[C@@H]3CO)O[C@@H]2CO)[C@H](O)[C@@H](O)[C@@H]1N[C@H]1C=C(CO)[C@@H](O)[C@H](O)[C@H]1O", "note": "(stereo not given in full) [Acarbose]", "MALAT1 nuclear FISH intensity": "-1.04 (inactive)"},
      {"smiles": "CC(=O)O[C@H]1C(=O)[C@@]2(C)[C@H]([C@H](OC(=O)c3ccccc3)[C@]3(O)C[C@H](OC(=O)[C@H](O)[C@@H](NC(=O)c4ccccc4)c4ccccc4)C(C)=C1C3(C)C)[C@]1(OC(C)=O)CO[C@@H]1C[C@@H]2O", "note": "[Paclitaxel (Taxol)]", "MALAT1 nuclear FISH intensity": "-0.583 (inactive)"},
      {"smiles": "CCCCCCCCCCCCCCCCOCC(CO)OC(C)=O", "note": "(stereo not given) [1-Hexadecyl-2-O-acetyl-glycerol]", "MALAT1 nuclear FISH intensity": "0.86 (inactive)"},
      {"smiles": "COC1CC2CCC(C)C(O)(O2)C(=O)C(=O)N2CCCCC2C(=O)OC(C(C)CC2CCC(O)C(OC)C2)CC(=O)C(C)C=C(C)C(O)C(OC)C(=O)C(C)CC(C)C=CC=CC=C1C", "note": "(stereo not given) [Rapamycin from Streptomyces hygroscopicus]", "MALAT1 nuclear FISH intensity": "2.23 (inactive)"},
      {"smiles": "Fc1ccc(CNc2ncnc3ccc(F)cc23)cc1", "note": "[Spautin-1]", "MALAT1 nuclear FISH intensity": "-1.16 (inactive)"},
      {"smiles": "CC1(C)NC(=O)N(c2ccc([N+](=O)[O-])c(C(F)(F)F)c2)C1=O", "note": "[Nilutamide]", "MALAT1 nuclear FISH intensity": "-0.809 (inactive)"},
      {"smiles": "CCCCC[C@H](O)/C=C/C1=C(CCCCCCC(=O)O)C(=O)CC1", "note": "[Prostaglandin B1]", "MALAT1 nuclear FISH intensity": "-0.084 (inactive)"},
      {"smiles": "COc1ccc2c(c1)c(CC(=O)O)c(C)n2C(=O)c1ccc(Cl)cc1", "note": "[Indomethacin]", "MALAT1 nuclear FISH intensity": "-0.0795 (inactive)"},
      {"smiles": "CCC(=O)O[C@]1(C(=O)CCl)[C@@H](C)C[C@H]2[C@@H]3CCC4=CC(=O)C=C[C@]4(C)[C@@]3(F)[C@@H](O)C[C@@]21C", "note": "[Clobetasol Propionate]", "MALAT1 nuclear FISH intensity": "0.628 (inactive)"},
      {"smiles": "CC(C)C[C@@H](/C=C/S(C)(=O)=O)NC(=O)[C@H](CC(C)C)NC(=O)[C@H](CC(C)C)NC(=O)OCc1ccccc1", "MALAT1 nuclear FISH intensity": "-0.805 (inactive)"},
      {"smiles": "O=C(O)C(=O)O.[NH-][C@@H]1CCCC[C@H]1[NH-].[Pt+2]", "note": "[Oxaliplatin]", "MALAT1 nuclear FISH intensity": "-0.628 (inactive)"},
      {"smiles": "CCN(CC)CCOC(=O)C1(C2CCCCC2)CCCCC1", "MALAT1 nuclear FISH intensity": "1.14 (inactive)"},
      {"smiles": "CCN(CC)CCNC(=O)c1ccc(N)cc1", "note": "[Procainamide]", "MALAT1 nuclear FISH intensity": "0.718 (inactive)"},
      {"smiles": "N#Cc1cc2c(OCC(O)CN3CCN(C(c4ccccc4)c4ccccc4)CC3)cccc2[nH]1", "note": "(stereo not given)", "MALAT1 nuclear FISH intensity": "-0.269 (inactive)"},
      {"smiles": "Oc1cc(O)cc(/C=C/c2ccc(O)c(O)c2)c1", "note": "[Piceatannol]", "MALAT1 nuclear FISH intensity": "-1.71 (inactive)"},
      {"smiles": "CC(=O)Oc1cc2c(s1)CCN(C(C(=O)C1CC1)c1ccccc1F)C2", "note": "(stereo not given) [Prasugrel]", "MALAT1 nuclear FISH intensity": "-0.635 (inactive)"},
      {"smiles": "CC[C@H](CO)Nc1nc(NCc2ccccc2)c2ncn(C(C)C)c2n1", "note": "[Roscovitine]", "MALAT1 nuclear FISH intensity": "-1.67 (inactive)"},
      {"smiles": "Oc1ncnc2[nH]ncc12", "note": "[Allopurinol]", "MALAT1 nuclear FISH intensity": "-0.557 (inactive)"},
      {"smiles": "Nc1ncnc2c1c(I)cn2[C@@H]1O[C@H](CO)[C@@H](O)[C@H]1O", "note": "[5-Iodotubercidin]", "MALAT1 nuclear FISH intensity": "-6.75 (active)"},
      {"smiles": "COc1cc(C(=O)NS(=O)(=O)c2ccccc2C)ccc1Cc1cn(C)c2ccc(NC(=O)OC3CCCC3)cc12", "note": "[Zafirlukast]", "MALAT1 nuclear FISH intensity": "0.491 (inactive)"},
      {"smiles": "CO[C@H]1C[C@@H]2CC[C@@H](C)[C@@](O)(O2)C(=O)C(=O)N2CCCC[C@H]2C(=O)O[C@H]([C@H](C)C[C@@H]2CC[C@@H](OC(=O)C(C)(CO)CO)[C@H](OC)C2)CC(=O)[C@H](C)/C=C(\\C)[C@@H](O)[C@@H](OC)C(=O)[C@H](C)C[C@H](C)/C=C/C=C/C=C/1C", "note": "[Temsirolimus]", "MALAT1 nuclear FISH intensity": "1.29 (inactive)"},
      {"smiles": "O=C(O)c1cc(-c2ccccc2)nc2ccccc12", "note": "[Cincophen]", "MALAT1 nuclear FISH intensity": "-1.39 (inactive)"},
      {"smiles": "C=C(c1ccc(C(=O)O)cc1)c1cc2c(cc1C)C(C)(C)CCC2(C)C", "note": "[Bexarotene]", "MALAT1 nuclear FISH intensity": "-1.19 (inactive)"},
      {"smiles": "COC(=O)[C@H](c1ccccc1Cl)N1CCc2sccc2C1", "note": "[Clopidogrel Hydrogen Sulfate]", "MALAT1 nuclear FISH intensity": "-0.13 (inactive)"},
      {"smiles": "Nc1nc(NC2CC2)c2ncn([C@H]3C=C[C@@H](CO)C3)c2n1", "note": "[Abacavir Sulfate]", "MALAT1 nuclear FISH intensity": "0.552 (inactive)"},
      {"smiles": "CCOC(=O)[C@H](CCc1ccccc1)N[C@@H](C)C(=O)N1[C@H](C(=O)O)C[C@@H]2CCC[C@@H]21", "note": "[Ramipril]", "MALAT1 nuclear FISH intensity": "-1.62 (inactive)"},
      {"smiles": "CN/C(=N\\CCSCc1nc[nH]c1C)NC#N", "note": "[Cimetidine]", "MALAT1 nuclear FISH intensity": "-1.02 (inactive)"}
    ]}
  ]
}
